# Legend:
# Test in all cases: DAPPL (digital affinity profiling via proximity ligation, sequencing); 10 mM Tris-HCl pH 7.5, 50 mM NaCl, 1 mM DTT, 4% glycerol, room temperature, 30 min; GST-TFs on glutathione beads, 16-mer random dsDNA library, 0.1% formaldehyde crosslink after washing; high values mean tight binding
# FLI1 = biological target: T1, FLI1 (Homo sapiens, UniProt Q01543 1-452); details: protein: recombinant; tags: N-terminal GST; dsDNA, one strand shown
# T1 sequence: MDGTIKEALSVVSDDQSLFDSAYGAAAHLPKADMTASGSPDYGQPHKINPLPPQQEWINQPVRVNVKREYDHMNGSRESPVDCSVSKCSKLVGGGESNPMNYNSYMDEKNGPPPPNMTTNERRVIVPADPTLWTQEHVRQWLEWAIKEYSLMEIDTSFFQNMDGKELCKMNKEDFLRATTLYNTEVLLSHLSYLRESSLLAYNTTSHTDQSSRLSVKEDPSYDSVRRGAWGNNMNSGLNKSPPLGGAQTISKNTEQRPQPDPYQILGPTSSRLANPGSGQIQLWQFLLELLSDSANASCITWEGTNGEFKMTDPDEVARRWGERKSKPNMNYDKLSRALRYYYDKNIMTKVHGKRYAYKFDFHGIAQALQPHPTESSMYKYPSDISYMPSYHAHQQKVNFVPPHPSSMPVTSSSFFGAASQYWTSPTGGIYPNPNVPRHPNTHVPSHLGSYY
# In short: (§1)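 GST fusions of human transcription factors were expressed in yeast and captured with glutathione beads. Once given DNA barcodes and pooled alongside a tag-only sample, they were incubated for 30 min at room temperature with 200 nmole of a random double-stranded 16-mer DNA library in Tris/NaCl/DTT/glycerol buffer, then washed, crosslinked (0.1% formaldehyde), proximity-ligated, PCR-amplified and sequenced on an Illumina NextSeq500. The binding signal of each hexamer is its read frequency for a factor divided by its frequency for the tag-only sample.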
# ELK1 = biological target: T2, ELK1 (Homo sapiens, UniProt P19419 1-428); details: protein: recombinant; tags: N-terminal GST; dsDNA, one strand shown
# T2 sequence: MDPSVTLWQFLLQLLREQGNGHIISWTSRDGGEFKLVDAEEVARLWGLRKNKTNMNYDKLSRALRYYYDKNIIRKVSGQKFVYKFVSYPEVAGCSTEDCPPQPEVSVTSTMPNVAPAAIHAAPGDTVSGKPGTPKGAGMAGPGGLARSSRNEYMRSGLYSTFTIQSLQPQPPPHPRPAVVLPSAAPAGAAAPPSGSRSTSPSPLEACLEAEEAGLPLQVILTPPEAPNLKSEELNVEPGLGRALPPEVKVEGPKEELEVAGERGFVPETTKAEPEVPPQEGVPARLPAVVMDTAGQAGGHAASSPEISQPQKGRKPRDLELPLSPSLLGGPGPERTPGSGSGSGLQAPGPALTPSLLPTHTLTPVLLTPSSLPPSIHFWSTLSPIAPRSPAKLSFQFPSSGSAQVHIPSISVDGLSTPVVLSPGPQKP
# In short: as §1
# GABPA = biological target: T3, GABPA (Homo sapiens, UniProt Q06546 1-454); details: protein: recombinant; tags: N-terminal GST; dsDNA, one strand shown
# T3 sequence: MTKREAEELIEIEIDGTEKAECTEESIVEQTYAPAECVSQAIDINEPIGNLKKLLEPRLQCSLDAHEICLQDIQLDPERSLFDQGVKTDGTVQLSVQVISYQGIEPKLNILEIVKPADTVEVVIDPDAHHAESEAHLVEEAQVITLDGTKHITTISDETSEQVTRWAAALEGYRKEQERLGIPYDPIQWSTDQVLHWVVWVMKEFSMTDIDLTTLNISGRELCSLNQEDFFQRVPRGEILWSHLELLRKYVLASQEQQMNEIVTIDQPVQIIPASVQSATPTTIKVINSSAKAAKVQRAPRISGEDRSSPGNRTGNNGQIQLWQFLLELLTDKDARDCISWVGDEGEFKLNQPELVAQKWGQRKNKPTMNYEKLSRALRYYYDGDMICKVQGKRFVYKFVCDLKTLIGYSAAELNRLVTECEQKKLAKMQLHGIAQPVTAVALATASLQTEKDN
# In short: as §1
# ERG = biological target: T4, ERG (Homo sapiens, UniProt P11308 1-479); details: protein: recombinant; tags: N-terminal GST; dsDNA, one strand shown
# T4 sequence: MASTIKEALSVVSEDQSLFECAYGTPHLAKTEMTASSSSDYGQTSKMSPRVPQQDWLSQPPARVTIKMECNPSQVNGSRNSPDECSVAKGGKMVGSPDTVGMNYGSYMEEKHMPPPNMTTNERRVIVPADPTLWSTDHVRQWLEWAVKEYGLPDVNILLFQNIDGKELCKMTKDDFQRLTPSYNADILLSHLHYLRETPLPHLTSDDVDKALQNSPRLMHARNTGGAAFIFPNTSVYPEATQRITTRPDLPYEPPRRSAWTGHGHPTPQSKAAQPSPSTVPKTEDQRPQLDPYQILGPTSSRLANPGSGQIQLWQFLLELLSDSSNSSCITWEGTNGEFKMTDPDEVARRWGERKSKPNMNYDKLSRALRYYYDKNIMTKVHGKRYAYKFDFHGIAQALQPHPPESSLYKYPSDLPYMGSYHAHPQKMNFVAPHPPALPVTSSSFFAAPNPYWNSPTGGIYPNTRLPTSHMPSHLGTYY
# In short: as §1
# ELF1 = ELF1 (Homo sapiens, UniProt P32519 1-619); details: protein: recombinant; tags: N-terminal GST; dsDNA, one strand shown
# In short: as §1
# EHF = biological target: T5, EHF (Homo sapiens, UniProt Q9NZC4 1-300); details: protein: recombinant; tags: N-terminal GST; dsDNA, one strand shown
# T5 sequence: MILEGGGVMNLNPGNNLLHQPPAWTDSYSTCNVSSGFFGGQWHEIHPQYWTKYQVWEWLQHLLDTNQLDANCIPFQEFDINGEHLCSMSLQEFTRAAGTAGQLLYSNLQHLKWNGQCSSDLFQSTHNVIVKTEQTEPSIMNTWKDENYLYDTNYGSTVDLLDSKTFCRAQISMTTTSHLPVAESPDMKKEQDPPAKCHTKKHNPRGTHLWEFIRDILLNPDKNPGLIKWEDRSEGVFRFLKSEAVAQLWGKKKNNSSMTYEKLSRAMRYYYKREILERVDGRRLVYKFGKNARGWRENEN
# In short: as §1
# SPI1 = SPI1 (Homo sapiens, UniProt P17947 1-270); details: protein: recombinant; tags: N-terminal GST; dsDNA, one strand shown
# In short: as §1
# SPIB = SPIB (Homo sapiens, UniProt Q01892 1-262); details: protein: recombinant; tags: N-terminal GST; dsDNA, one strand shown
# In short: as §1
# ELK3 = biological target: T6, ELK3 (Homo sapiens, UniProt P41970 1-407); details: protein: recombinant; tags: N-terminal GST; dsDNA, one strand shown
# T6 sequence: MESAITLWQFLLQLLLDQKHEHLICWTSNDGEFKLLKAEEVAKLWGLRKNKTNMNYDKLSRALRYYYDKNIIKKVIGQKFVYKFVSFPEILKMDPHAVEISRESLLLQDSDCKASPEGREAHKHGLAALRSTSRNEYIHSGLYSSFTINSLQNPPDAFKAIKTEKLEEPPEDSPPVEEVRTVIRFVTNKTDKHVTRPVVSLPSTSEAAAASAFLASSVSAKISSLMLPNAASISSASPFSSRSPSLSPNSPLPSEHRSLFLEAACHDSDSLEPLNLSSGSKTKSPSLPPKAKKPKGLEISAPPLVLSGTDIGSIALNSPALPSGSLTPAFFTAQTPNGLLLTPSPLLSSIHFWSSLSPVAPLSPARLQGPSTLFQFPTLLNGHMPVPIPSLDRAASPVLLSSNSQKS
# In short: as §1
# FEV = biological target: T7, FEV (Homo sapiens, UniProt Q99581 1-238); details: protein: recombinant; tags: N-terminal GST; dsDNA, one strand shown
# T7 sequence: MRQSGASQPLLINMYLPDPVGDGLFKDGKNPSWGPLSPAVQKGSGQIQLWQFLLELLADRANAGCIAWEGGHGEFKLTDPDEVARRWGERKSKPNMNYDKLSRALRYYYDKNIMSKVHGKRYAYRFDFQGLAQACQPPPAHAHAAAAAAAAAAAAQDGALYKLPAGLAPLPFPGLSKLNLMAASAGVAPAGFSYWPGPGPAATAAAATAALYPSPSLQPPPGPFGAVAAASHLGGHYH
# In short: as §1
# ETV5 = ETV5 (Homo sapiens, UniProt P41161 1-510); details: protein: recombinant; tags: N-terminal GST; dsDNA, one strand shown
# In short: as §1
# HSF1 = HSF1 (Homo sapiens, UniProt Q00613 1-529); details: protein: recombinant; tags: N-terminal GST; chain copies: 3; dsDNA, one strand shown
# In short: as §1
# SPIC = biological target: T8, SPIC (Homo sapiens, UniProt Q8N5J4 1-248); details: protein: recombinant; tags: N-terminal GST; dsDNA, one strand shown
# T8 sequence: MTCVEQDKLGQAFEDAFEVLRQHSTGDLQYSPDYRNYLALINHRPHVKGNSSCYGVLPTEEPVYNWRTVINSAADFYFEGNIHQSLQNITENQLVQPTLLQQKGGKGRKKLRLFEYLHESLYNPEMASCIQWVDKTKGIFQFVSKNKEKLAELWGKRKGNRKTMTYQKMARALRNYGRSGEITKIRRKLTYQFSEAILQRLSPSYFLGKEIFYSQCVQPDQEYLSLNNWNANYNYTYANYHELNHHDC
# In short: as §1
# ELF4 = ELF4 (Homo sapiens, UniProt Q99607 1-663); details: protein: recombinant; tags: N-terminal GST; dsDNA, one strand shown
# In short: as §1
# ELK4 = biological target: T9, ELK4 (Homo sapiens, UniProt P28324-2 1-405); details: protein: recombinant; tags: N-terminal GST; dsDNA, one strand shown
# T9 sequence: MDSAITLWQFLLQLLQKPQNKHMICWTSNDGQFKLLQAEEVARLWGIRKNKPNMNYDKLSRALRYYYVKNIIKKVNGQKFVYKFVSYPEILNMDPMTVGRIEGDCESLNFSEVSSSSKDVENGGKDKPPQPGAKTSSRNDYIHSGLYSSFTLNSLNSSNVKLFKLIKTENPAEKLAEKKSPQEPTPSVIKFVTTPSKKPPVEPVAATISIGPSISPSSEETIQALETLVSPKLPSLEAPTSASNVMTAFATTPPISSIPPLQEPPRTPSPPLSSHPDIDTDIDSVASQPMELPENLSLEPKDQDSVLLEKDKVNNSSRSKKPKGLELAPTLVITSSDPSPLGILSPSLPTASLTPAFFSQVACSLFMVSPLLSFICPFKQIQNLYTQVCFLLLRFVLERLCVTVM
# In short: as §1
# ETV2 = biological target: T10, ETV2 (Homo sapiens, UniProt O00321 1-342); details: protein: recombinant; tags: N-terminal GST; dsDNA, one strand shown
# T10 sequence: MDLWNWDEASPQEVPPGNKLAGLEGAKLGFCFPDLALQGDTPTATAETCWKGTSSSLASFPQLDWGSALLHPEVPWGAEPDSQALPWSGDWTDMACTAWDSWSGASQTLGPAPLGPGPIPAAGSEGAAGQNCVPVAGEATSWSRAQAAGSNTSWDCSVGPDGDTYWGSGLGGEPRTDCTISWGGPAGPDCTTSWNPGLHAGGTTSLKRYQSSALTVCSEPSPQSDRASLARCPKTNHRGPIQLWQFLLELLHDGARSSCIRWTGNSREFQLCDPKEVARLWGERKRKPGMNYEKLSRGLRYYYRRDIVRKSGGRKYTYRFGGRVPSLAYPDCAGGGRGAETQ
# In short: as §1
# ELF3 = biological target: T11, ELF3 (Homo sapiens, UniProt P78545 1-371); details: protein: recombinant; tags: N-terminal GST; dsDNA, one strand shown
# T11 sequence: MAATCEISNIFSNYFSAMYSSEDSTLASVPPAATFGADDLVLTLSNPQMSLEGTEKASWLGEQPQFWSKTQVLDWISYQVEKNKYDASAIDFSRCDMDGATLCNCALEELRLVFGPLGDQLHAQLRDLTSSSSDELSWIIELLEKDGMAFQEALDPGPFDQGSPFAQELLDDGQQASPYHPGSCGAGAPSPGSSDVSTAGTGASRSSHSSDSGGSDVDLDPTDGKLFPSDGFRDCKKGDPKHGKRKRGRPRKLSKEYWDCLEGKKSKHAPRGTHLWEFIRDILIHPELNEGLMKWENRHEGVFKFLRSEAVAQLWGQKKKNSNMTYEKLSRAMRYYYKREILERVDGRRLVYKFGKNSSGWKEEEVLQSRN
# In short: as §1
# CRX = CRX (Homo sapiens, UniProt O43186 1-299); details: protein: recombinant; tags: N-terminal GST; dsDNA, one strand shown
# In short: as §1
# ETV1 = ETV1 (Homo sapiens, UniProt P50549 1-477); details: protein: recombinant; tags: N-terminal GST; dsDNA, one strand shown
# In short: as §1
# Sequence of CRX (O43186 whole entry): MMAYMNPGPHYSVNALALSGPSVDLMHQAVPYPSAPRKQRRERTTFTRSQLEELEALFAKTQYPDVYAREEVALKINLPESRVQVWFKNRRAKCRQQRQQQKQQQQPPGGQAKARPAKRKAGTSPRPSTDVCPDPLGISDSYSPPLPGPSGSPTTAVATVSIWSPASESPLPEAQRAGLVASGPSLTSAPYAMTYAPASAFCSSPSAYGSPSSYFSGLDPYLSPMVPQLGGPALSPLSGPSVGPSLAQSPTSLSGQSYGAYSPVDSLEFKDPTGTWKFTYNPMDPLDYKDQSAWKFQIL
# Sequence of SPIB (Q01892 whole entry): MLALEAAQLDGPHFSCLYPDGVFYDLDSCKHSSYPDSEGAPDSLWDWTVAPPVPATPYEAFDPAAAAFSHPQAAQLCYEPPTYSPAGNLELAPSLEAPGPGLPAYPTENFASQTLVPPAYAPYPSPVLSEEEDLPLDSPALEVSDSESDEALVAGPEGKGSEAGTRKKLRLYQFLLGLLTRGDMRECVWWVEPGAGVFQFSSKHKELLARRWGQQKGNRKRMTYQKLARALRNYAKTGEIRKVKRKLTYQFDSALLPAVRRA
# Sequence of ELF4 (Q99607 whole entry): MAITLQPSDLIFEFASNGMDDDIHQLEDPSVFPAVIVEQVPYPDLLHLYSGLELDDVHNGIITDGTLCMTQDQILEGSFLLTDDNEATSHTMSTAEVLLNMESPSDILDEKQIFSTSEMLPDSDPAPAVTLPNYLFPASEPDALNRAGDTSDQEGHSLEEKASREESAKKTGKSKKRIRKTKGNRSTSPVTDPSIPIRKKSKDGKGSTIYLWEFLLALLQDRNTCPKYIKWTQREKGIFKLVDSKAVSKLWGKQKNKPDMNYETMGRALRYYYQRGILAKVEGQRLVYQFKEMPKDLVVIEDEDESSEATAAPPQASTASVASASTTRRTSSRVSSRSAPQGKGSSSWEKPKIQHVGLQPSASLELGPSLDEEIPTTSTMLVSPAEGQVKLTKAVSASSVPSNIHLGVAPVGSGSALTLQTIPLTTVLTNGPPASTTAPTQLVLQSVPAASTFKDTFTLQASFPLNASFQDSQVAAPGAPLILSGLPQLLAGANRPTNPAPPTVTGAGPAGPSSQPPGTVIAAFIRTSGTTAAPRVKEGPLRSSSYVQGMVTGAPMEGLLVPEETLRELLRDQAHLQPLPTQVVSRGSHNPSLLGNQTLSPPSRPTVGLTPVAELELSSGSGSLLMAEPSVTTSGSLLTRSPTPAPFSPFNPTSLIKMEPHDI
# Sequence of ETV1 (P50549 whole entry): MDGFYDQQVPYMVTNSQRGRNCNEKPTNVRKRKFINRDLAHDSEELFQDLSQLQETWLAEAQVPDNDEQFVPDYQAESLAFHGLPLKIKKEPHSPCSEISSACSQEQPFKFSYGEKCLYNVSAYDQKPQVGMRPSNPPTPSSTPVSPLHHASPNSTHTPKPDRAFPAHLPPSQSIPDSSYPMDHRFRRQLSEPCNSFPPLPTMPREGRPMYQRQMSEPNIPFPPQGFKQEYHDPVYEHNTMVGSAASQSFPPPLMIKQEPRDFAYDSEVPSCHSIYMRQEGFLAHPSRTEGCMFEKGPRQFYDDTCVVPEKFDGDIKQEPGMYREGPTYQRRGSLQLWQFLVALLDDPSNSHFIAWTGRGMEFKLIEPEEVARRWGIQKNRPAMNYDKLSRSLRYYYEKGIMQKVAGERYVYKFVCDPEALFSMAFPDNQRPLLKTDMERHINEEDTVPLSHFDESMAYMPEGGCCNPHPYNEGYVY
# Sequence of ELF1 (P32519 whole entry): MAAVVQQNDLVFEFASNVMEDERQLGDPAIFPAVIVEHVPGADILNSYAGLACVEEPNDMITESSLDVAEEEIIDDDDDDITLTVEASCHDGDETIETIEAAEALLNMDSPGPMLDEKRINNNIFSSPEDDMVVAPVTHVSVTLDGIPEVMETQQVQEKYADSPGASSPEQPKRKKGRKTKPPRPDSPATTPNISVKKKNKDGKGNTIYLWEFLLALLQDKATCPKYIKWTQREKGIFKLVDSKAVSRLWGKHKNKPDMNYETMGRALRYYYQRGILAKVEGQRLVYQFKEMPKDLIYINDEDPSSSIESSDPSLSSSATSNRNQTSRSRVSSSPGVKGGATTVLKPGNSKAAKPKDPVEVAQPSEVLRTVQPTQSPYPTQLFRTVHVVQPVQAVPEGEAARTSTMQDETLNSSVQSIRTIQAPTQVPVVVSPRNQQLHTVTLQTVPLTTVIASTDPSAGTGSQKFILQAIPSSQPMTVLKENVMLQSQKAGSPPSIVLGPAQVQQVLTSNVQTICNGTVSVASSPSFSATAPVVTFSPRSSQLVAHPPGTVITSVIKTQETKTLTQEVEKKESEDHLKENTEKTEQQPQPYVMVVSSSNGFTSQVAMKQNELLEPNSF
# Sequence of HSF1 (Q00613 whole entry): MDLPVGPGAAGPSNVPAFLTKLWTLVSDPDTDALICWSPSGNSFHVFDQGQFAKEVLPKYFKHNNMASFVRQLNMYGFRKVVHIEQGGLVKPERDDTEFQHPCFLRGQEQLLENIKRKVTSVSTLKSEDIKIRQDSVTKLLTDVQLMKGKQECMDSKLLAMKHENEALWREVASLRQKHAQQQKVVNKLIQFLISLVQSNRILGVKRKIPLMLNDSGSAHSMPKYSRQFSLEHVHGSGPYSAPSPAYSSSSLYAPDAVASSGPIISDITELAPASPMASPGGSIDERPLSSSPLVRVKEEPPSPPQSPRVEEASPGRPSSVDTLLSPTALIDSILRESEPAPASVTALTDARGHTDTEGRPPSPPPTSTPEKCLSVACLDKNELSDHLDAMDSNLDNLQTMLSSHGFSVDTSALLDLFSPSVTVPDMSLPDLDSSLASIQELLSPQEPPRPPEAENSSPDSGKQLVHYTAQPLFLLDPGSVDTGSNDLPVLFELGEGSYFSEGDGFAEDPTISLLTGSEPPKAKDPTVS
# Sequence of ETV5 (P41161 whole entry): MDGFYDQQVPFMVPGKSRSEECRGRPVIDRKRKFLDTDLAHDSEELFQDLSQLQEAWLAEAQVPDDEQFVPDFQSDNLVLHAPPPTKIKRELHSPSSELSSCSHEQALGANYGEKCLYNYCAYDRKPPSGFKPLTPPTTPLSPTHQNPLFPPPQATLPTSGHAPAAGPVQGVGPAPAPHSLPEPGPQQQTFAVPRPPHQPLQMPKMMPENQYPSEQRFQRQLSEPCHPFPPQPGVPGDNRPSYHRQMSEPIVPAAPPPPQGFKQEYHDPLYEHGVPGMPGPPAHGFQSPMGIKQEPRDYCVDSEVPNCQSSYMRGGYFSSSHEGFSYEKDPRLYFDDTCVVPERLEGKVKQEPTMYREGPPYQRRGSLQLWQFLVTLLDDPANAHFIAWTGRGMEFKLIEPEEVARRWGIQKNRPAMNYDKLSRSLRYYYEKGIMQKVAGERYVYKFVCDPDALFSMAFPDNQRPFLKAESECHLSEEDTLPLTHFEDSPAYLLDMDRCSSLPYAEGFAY
sequence,measurement,setting,value
AATATA,binding signal,FLI1,"1.28 fold enrichment (6-mer frequency, TF over GST control)"
same,binding signal,ELK1,"1.38 fold enrichment (6-mer frequency, TF over GST control)"
same,binding signal,GABPA,"1.35 fold enrichment (6-mer frequency, TF over GST control)"
same,binding signal,ERG,"1.33 fold enrichment (6-mer frequency, TF over GST control)"
same,binding signal,ELF1,"1.37 fold enrichment (6-mer frequency, TF over GST control)"
same,binding signal,EHF,"1.42 fold enrichment (6-mer frequency, TF over GST control)"
same,binding signal,SPI1,"1.37 fold enrichment (6-mer frequency, TF over GST control)"
same,binding signal,SPIB,"1.28 fold enrichment (6-mer frequency, TF over GST control)"
same,binding signal,ELK3,"1.43 fold enrichment (6-mer frequency, TF over GST control)"
same,binding signal,FEV,"1.3 fold enrichment (6-mer frequency, TF over GST control)"
same,binding signal,ETV5,"1.33 fold enrichment (6-mer frequency, TF over GST control)"
same,binding signal,HSF1,"1.38 fold enrichment (6-mer frequency, TF over GST control)"
same,binding signal,SPIC,"1.29 fold enrichment (6-mer frequency, TF over GST control)"
same,binding signal,ELF4,"1.3 fold enrichment (6-mer frequency, TF over GST control)"
same,binding signal,ELK4,"1.39 fold enrichment (6-mer frequency, TF over GST control)"
same,binding signal,ETV2,"1.35 fold enrichment (6-mer frequency, TF over GST control)"
same,binding signal,ELF3,"1.5 fold enrichment (6-mer frequency, TF over GST control)"
same,binding signal,CRX,"1.62 fold enrichment (6-mer frequency, TF over GST control)"
same,binding signal,ETV1,"1.39 fold enrichment (6-mer frequency, TF over GST control)"

# — publication PMC7862700, “An all-to-all approach to the identification of sequence-specific readers for epigenetic DNA modifications on cytosine”
